# Reference: PubChem BioAssay
# The source made the active and inactive calls.
# Legend:
# [1] = test system: Human papillomavirus type 1a protein E7 (residues 44-93); assay: small molecules binding HPV E7 44-93 – biochemical, small-molecule microarray, residues 44-93, 635 nm fluorescence, primary screen (AID 1108); conditions: fluorescence 635 nm, higher = more signal;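 further: E7 fragment applied at 1 µg/mL in TBST for 1 h at 4 C; score combines spot fluorescence with its signal to noise ratio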
# [2] = hepatitis C replication reporter changes, two-sided – Huh7 cells, luciferase reporter, HCV replication inhibitor project, primary screen (AID 1109); conditions: Huh7 HCV replicon luciferase reporter, 48 h; higher = more signal;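 further: huh7 hepatoma cells harbouring a luciferase neomycin HCV replicon reporter; luciferase luminescence as measure of HCV replicon replication; test concentration not given here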
# [3] = biological target: Left-right determination factor 2 (Homo sapiens) (UniProt O00292); assay: small molecules binding LEFTY2 protein – biochemical, small-molecule microarray, 635 nm fluorescence scan, primary screen (AID 1110); conditions: higher = more signal
# Sequence of Left-right determination factor 2 (Homo sapiens) (O00292 whole entry, looked up): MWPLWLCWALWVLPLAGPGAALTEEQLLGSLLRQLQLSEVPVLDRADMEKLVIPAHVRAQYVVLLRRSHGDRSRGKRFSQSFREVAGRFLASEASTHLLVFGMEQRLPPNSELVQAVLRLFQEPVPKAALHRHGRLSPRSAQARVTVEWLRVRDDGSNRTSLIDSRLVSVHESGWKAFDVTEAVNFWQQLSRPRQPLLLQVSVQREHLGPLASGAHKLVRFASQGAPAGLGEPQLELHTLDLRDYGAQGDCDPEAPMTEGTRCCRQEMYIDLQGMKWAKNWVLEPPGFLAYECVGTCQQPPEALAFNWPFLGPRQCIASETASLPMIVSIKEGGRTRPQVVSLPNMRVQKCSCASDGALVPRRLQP
# [4] = biological target: Calmodulin-1 (Homo sapiens) (UniProt P0DP23); assay: small molecules binding calmodulin-1 with EGTA – biochemical, small-molecule microarray, Cy5-labelled CALM1, profiling panel (AID 1111); conditions: Cy5-CALM1 binding fluorescence, higher = more signal;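 further: labelled calmodulin applied in Tris saline Tween buffer holding calcium plus EGTA and DTT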
# [5] = biological target: Calmodulin-1 (Homo sapiens) (UniProt P0DP23); assay: small molecules binding Ca-loaded calmodulin-1 – biochemical, small-molecule microarray, Cy5-labelled CALM1, plus calcium, artefact control for SMM control-protein annotation, profiling panel (AID 1112); conditions: Cy5-CALM1 binding fluorescence, higher = more signal;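 further: score merges spot fluorescence with signal to noise from triplicate slides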
# [6] = probe aWnt5a binding to arrayed compounds – biochemical, biotinylated probe, 635/667 nm fluorescence, primary screen (AID 1113); conditions: small-molecule microarray, higher = more signal;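 further: score merges 667 nm fluorescence intensity with signal-to-noise per printed feature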
# [7] = probe aShh binding to arrayed compounds – biochemical, biotinylated probe, 635/667 nm fluorescence, primary screen (AID 1114); conditions: small-molecule microarray, higher = more signal;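 further: probe is biotin-labelled aShh protein from a stem cell growth factor screen; measures binding of labelled protein to compounds printed on the slide; score merges feature fluorescence at 667 nm with signal-to-noise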
# [8] = probe aNog binding to arrayed compounds – biochemical, biotinylated probe, 635/667 nm fluorescence, primary screen (AID 1115); conditions: small-molecule microarray, higher = more signal;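 further: probe is biotinylated aNog protein used at 0.15 µg/mL for 1 h at 4 C; z-score combines 667 nm fluorescence of each spot with its signal to noise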
# [9] = biological target: Torsin-1A-interacting protein 1 (Homo sapiens) (UniProt Q5JTV8); assay: compound microarray binding of lysate hLAP1 – cell lysate, small-molecule microarray, COS7 lysate, 635/667 nm fluorescence, primary screen (AID 1116); conditions: 635 nm fluorescence, higher = more signal
# Sequence of Torsin-1A-interacting protein 1 (Homo sapiens) (Q5JTV8 whole entry, looked up): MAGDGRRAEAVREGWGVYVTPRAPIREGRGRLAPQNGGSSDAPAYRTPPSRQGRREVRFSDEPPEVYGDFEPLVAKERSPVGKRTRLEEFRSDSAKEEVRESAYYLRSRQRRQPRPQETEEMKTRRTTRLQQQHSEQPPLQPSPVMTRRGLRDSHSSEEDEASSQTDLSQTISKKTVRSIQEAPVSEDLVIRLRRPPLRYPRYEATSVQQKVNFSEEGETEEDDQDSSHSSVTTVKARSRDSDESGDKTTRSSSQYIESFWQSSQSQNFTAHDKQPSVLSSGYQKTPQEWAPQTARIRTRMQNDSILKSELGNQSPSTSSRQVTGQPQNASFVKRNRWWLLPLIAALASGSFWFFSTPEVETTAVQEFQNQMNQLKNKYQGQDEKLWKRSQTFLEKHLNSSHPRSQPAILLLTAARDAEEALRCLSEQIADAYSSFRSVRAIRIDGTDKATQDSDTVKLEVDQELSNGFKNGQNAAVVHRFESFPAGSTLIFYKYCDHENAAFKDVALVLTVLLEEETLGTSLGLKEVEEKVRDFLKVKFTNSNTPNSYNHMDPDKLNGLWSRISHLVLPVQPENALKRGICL
# [10] = biological target: Alpha-bungarotoxin (Bungarus multicinctus) (UniProt P60615); assay: compounds binding labelled alpha-BTX control protein – biochemical, small-molecule microarray, Alexa647 label, 635/667 nm fluorescence, artefact control for SMM control protein annotation, profiling panel (AID 1117); conditions: alpha-BTX-A647 binding fluorescence, higher = more signal
# Sequence of Alpha-bungarotoxin (Bungarus multicinctus) (P60615 whole entry, looked up): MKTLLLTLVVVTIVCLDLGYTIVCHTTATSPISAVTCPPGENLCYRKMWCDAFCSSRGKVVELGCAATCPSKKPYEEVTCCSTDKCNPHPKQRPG
# Albumin (Bos taurus) = Albumin (Bos taurus) (UniProt P02769); assay: compounds binding labelled BSA control protein – biochemical, small-molecule microarray, Alexa647 label, 635/667 nm fluorescence, artefact control for SMM control protein annotation, profiling panel (AID 1118); conditions: BSA-A647 binding, fluorescence 635 nm, higher = more signal;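 further: score merges 667 nm emission intensity and signal-to-noise per printed compound spot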
# Sequence of Albumin (Bos taurus) (P02769 whole entry, looked up): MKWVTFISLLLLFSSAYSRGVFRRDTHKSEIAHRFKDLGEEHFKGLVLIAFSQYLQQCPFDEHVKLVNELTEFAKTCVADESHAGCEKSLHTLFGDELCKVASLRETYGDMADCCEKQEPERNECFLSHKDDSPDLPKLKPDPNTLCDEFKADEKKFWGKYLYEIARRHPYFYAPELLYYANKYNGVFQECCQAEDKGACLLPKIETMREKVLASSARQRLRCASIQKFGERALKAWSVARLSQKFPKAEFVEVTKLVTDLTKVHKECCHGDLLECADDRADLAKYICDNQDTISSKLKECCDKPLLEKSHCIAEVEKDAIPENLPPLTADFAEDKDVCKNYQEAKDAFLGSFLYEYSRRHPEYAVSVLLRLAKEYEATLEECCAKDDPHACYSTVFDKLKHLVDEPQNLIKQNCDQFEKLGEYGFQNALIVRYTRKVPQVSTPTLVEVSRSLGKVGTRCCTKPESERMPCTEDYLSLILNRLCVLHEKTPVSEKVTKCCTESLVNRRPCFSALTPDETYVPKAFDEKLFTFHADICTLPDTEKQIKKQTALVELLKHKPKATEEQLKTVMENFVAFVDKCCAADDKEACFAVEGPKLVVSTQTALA
# [11] = probe aXIP binding to arrayed compounds – biochemical, NeuroSMM set, 635/667 nm fluorescence, primary screen (AID 1119); conditions: small-molecule microarray, higher = more signal, called active from +8 up or from −8 down;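 further: probe is the protein aXip251-270 applied at 1 µg/mL to compound-printed slides; binding of probe to printed compounds measured as 667 nm fluorescence plus signal to noise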
# [12] = probe aNOTCH3 binding on compound microarray – biochemical, small-molecule microarray, 635/667 nm fluorescence, primary screen (AID 1120); conditions: higher = more signal;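 further: probe is a biotin-tagged antibody raised against NOTCH3 rather than NOTCH3 protein; score merges spot fluorescence near 667 nm with spot signal to noise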
# [13] = probe aNOTCH2 binding on compound microarray – biochemical, small-molecule microarray, 635/667 nm fluorescence, primary screen (AID 1121); conditions: higher = more signal;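 further: score merges feature fluorescence read at 667 nm with its signal to noise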
# [14] = biological target: Carbonic anhydrase 2 (Homo sapiens) (UniProt P00918); assay: compounds binding carbonic anhydrase 2 – biochemical, small-molecule microarray, Alexa647-labelled CAII, profiling panel (AID 1122); conditions: CAII-A647 binding fluorescence, higher = more signal
# [15] = COS7 lysate on small-molecule microarray, probe aHis, 635 nm (AID 1123); conditions: COS7 cell lysate, fluorescence, higher = more signal;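 further: z-score combines 667nm fluorescence intensity with signal-to-noise per printed compound spot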
# [16] = probe aLAP1 signal on lysate-treated microarray – cell lysate, small-molecule microarray, COS7 lysate, primary screen (AID 1124); conditions: probe aLAP1, fluorescence, higher = more signal;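 further: lysate comes from COS7 cells expressing LAP1 and is applied at 0.3 µg/mL; score merges spot fluorescence near 667 nm with signal-to-noise over triplicate slides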
# Sam68 (KHDRBS1) = assay: compounds binding KHDRBS1 protein – biochemical, small-molecule microarray, 635 nm fluorescence, primary screen (AID 1125); conditions: higher = more signal;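 further: score merges 667 nm channel intensity with signal to noise over triplicate slides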
# [17] = test system: Chordin-like protein 2 (CHRDL2); assay: compounds binding chordin-like 2 – biochemical, small-molecule microarray, 635 nm fluorescence, primary screen (AID 1126); conditions: fluorescence 635 nm, higher = more signal;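 further: printed compound slides probed with Chrdl2 protein at 4 µg/mL for 1 h at 4 C; score merges 667 nm emission intensity with signal to noise over three replicate slides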
# [18] = biological target: Concanavalin-A (Canavalia ensiformis) (UniProt P02866); assay: compounds binding concanavalin A lectin – biochemical, small-molecule microarray, Alexa647 label, 635 nm, artefact control for SMM control protein annotation, primary screen (AID 1127); conditions: ConA-A647 binding fluorescence, higher = more signal;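 further: z combines 667 nm emission intensity with signal-to-noise across three replicate slides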
# Sequence of Concanavalin-A (Canavalia ensiformis) (P02866 whole entry, looked up): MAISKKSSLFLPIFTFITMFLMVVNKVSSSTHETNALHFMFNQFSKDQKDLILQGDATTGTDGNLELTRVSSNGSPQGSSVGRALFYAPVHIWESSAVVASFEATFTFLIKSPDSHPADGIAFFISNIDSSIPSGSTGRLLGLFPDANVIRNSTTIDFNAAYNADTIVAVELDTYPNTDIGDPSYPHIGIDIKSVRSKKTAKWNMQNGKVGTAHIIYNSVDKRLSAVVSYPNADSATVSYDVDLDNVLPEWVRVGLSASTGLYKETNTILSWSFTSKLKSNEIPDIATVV
SMILES,composite z-score [1],z-score [2],composite z-score [3],composite z-score [4],composite z-score [5],composite z-score [6],composite z-score [7],composite z-score [8],composite z-score [9],composite z-score [10],composite z-score (Albumin (Bos taurus)),composite Z-score [11],composite z-score [12],composite z-score [13],composite z-score [14],composite z-score [15],composite z-score [16],composite z-score (Sam68 (KHDRBS1)),composite z-score [17],composite z-score [18]
COc1ccc(COC(=O)NN=C2C[C@@H](O)[C@@H](O)[C@@H]3[C@@H]4C(=O)N(Cc5ccc6c(c5)OCO6)C(=O)[C@@H]4CC[C@@H]23)cc1,-0.743,-0.404,-0.218,-0.389,-0.252,-0.0465,0.255,0.175,0.508,0.452,-0.152,-0.463 (inactive),0.218,0.015,-0.244,0.115,0.616,-0.395,-0.54,-1.3
O=C1[C@H]2[C@H]3[C@H](O)[C@H](O)CC(=NO[C@@H]4O[C@H](CO)[C@@H](O)[C@H](O)[C@H]4O)[C@H]3CC[C@H]2C(=O)N1Cc1ccccc1,0.386,0.322,0.652,-0.058,-0.534,0.0044,-0.209,0.124,0.135,0.784,-0.258,-0.304 (inactive),0.0145,-0.127,-0.457,0.904,0.0052,1.32,-0.564,0.0723
CN(C)C(=O)[C@@]1(Cc2ccccc2)N=C(c2ccc(OCCCO)cc2)O[C@H]1c1ccccc1CN=[N+]=[N-],1.1,-2.14,-0.068,2.47,1.26,0.313,0.64,-0.18,2.95,2.62,0.968,1.29 (inactive),0.329,0.319,0.587,2.49,0.797,1.29,-0.25,1.14
N#Cc1ccc(NN2C(C(O)c3cccc4ccccc34)C=CC3C(=O)N(c4ccccc4)C(=O)C32)cc1 (stereo not given),1.48,0.148,0.221,1.74,0.164,0.139,0.23,0.837,0.365,1.09,0.595,0.544 (inactive),0.479,0.0687,0.696,2.82,0.599,1.31,-0.0989,0.926
CCOC(=O)[C@H](Cc1ccccc1)NC(=O)CCC1CC(OC(=O)NCCc2ccc(F)cc2)CC2(CCCC(COC(=O)NCC(c3ccccc3)c3ccccc3)O2)O1 (stereo not given in full),1.33,0.0395,0.414,0.53,-0.658,-0.124,-0.0146,-0.0496,2.49,0.0051,0.641,0.066 (inactive),-0.0893,-0.037,0.16,1.04,0.0435,1.32,0.227,0.992
C/C=C\[C@@H](NCc1ccccc1Br)[C@@H](O)Cc1ccccc1,-0.594,-3.08,-0.472,-0.64,0.0924,-0.12,-0.291,-0.18,-0.541,-0.791,0.099,0.168 (inactive),-0.221,-0.13,-0.263,-0.103,-0.0543,-0.636,-1.02,-0.342
COC(=O)[C@@]1(Cc2ccc(F)cc2)[C@@H]2C(=CC(=O)[C@H]2CC(=O)C(=O)N(C)C)CN1C(=O)c1ccccc1,1.46,-2.09,0.45,1.98,1.21,0.0839,1.21,0.896,1.52,0.954,0.979,-1.12 (inactive),0.476,0.308,0.785,3.01,0.663,1.21,0.13,1.16
CCOC(=O)CCN1C(=O)[C@H]2[C@H]3[C@H](O)[C@H](O)CC(=NOCc4ccccc4)[C@@H]3CC[C@H]2C1=O,-0.482,-1.08,0.591,-0.138,-0.848,-0.0125,-0.243,0.107,-0.0594,0.419,0.762,0.415 (inactive),-0.0996,-0.199,0.381,0.317,0.784,0.37,0.116,0.246
CC=CC1=C(CO)[C@H](O)[C@H]2O[C@H]2[C@H]1O,0.598,-0.956,0.827,-0.381,-1.02,-0.0758,-0.304,-0.309,-0.134,-0.0092,-0.15,0.0448 (inactive),-0.113,-0.146,-0.173,-0.188,-0.182,0.278,1.09,0.291
COCCCNC(=O)[C@]1(Cc2ccccc2)N=C(c2ccc(OCCCO)cc2)O[C@@H]1c1ccccc1,1.09,-1.05,-0.248,1.81,0.213,0.201,0.299,1.89,1.84,1.32,0.998,0.12 (inactive),0.108,0.0745,0.726,3.09,0.401,1.31,-0.547,1.02
O=C1C[C@@H](O)[C@@H](O)[C@@H]2[C@@H]3C(=O)N(c4cccc(Oc5ccccc5)c4)C(=O)[C@@H]3CC[C@@H]12,0.994,-0.197,0.962,0.77,-0.261,-0.0327,-0.206,-0.4,0.613,0.106,0.164,-0.397 (inactive),0.0496,0.0364,0.285,0.625,0.318,1.03,0.364,0.899
CC(CCN1CCCCc2nc(C)c(C)cc21)=NOC(C)CN1CCCc2nc(C)c(C)cc21 (stereo not given),1.2,-0.974,1.12,1.09,-0.573,0.298,1.25,0.578,1.13,2.07,0.493,1.69 (inactive),0.721,0.153,0.533,1.79,0.257,1.29,1.2,1.14
